Assay [1] is described as follows: ATG_CMV_CIS: Attagene CIS-FACTORIAL HepG2 Assay for human CMV (Internal Marker) (AID 2282928).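 Note: endpoint acts as a background internal control marker rather than a target.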 The settings on record: HepG2 CMV promoter reporter, transcription factor profiling; actives raise or lower the signal. A digest of the protocol:
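HepG2 cells transiently transfected with multiple cis-regulated reporter units; 24 h compound exposure. Reporter mRNA quantified by RT-PCR, 6-FAM primer-extension labeling, HpaI digestion and capillary electrophoresis; bidirectional fitting against DMSO baseline.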

The nature of assay [2]: ATG_DR4_LXR_CIS: Attagene CIS-FACTORIAL HepG2 Assay for human Liver X Receptor (LXR), DR4 submotif (AID 2282929). The following applies: HepG2 Attagene DR4 cis-reporter, mRNA transcription; AC50: actives raise or lower the signal unless noted; outcome: actives raise or lower the signal unless noted. The method, boiled down: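 HepG2, transient MRTU transfection, cis-element (DR4) promoter; 24 h compound exposure; total RNA → oligo(dT) RT → PCR → 6-FAM primer extension → HpaI cut → CE. Gain/loss vs DMSO, bidirectional fit.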

The target of assay [3] is Aryl hydrocarbon receptor (Homo sapiens) (UniProt P35869). Put plainly: ATG_Ahr_CIS: Attagene CIS-FACTORIAL HepG2 Assay for human Aryl Hydrocarbon Receptor (Ahr) (AID 2282930). The settings on record: HepG2 AhR cis-factorial reporter transcription; actives raise or lower the signal. A digest of the protocol: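 Endogenous factor activity is tracked through cis-promoter reporter units transfected into HepG2 cells. Transcript levels at 24 h are read by fluorescent RT-PCR and capillary electrophoresis, with activity in either direction scored relative to DMSO.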
Aryl hydrocarbon receptor (Homo sapiens), sequence (P35869 whole entry, looked up): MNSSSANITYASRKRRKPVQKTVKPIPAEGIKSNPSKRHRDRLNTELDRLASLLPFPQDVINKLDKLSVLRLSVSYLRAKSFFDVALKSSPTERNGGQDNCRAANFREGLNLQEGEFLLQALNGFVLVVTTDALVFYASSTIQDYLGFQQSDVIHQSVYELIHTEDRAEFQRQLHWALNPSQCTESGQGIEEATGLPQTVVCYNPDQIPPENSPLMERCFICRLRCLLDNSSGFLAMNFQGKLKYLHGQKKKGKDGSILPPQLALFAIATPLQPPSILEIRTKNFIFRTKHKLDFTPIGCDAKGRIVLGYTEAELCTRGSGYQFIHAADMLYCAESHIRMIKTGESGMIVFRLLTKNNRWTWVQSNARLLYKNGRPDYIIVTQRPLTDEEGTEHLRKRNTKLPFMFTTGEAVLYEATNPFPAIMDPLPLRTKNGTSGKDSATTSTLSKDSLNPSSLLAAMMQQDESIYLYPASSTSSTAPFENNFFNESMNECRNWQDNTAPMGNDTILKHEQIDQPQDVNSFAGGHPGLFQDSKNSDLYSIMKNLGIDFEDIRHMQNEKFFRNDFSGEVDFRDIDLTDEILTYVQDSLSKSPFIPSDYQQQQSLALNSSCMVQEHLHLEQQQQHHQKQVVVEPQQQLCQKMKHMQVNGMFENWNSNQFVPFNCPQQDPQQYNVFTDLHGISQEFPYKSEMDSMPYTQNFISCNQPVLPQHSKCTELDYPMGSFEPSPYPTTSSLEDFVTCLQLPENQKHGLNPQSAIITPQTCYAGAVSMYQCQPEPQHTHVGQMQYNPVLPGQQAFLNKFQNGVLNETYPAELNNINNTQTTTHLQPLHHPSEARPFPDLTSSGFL

Assay [4] in a line: ATG_AP_1_CIS: Attagene CIS-FACTORIAL HepG2 Assay for human Activator Protein 1 (AP-1) (AID 2282931). The settings on record: HepG2 Attagene cis-factorial AP-1 reporter mRNA; actives raise or lower the signal. A digest of the protocol:
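Transient MRTU transfection of HepG2 → 24 h chemical treatment → RNA isolation, RT-PCR, 6-FAM labelling, HpaI digest → capillary electrophoresis. Fit: bidirectional, DMSO negative control.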

Assay [5] can be described thus: ATG_AP_2_CIS: Attagene CIS-FACTORIAL HepG2 Assay for human Activator Protein 2 (AP-2) (AID 2282932). The following applies: HepG2 AP-2 cis-reporter, Attagene transcription factor profiling; AC50: actives raise or lower the signal unless noted; outcome: actives raise or lower the signal unless noted. The method, boiled down: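 HepG2 cells transiently transfected with cis-element reporter units and exposed for 24 h. Reporter mRNA measured by RT-PCR, FAM labelling, HpaI digestion and capillary electrophoresis. Changes in either direction fitted relative to DMSO.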

A short description of assay [6]: ATG_BRE_CIS: Attagene CIS-FACTORIAL HepG2 Assay for human Bone Morphogenetic Protein (BMP) Response Element (BRE) (AID 2282933). The following applies: HepG2 BMP response element reporter, Attagene transcription factor profiling; actives raise or lower the signal. The method, boiled down: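 A HepG2 multiplex reporter system measured inducible reporter mRNA 24 h post-dosing. Detection: RT-PCR, 6-FAM primer extension, HpaI digestion, capillary electrophoresis. Activity fitted bidirectionally relative to DMSO.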

Assay [7] addresses Retinoic acid receptor alpha (Homo sapiens) (UniProt P10276). Briefly: ATG_DR5_RAR_CIS: Attagene CIS-FACTORIAL HepG2 Assay for human Retinoic Acid Receptor Alpha (RARE), DR5 submotif (AID 2282934).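 For AC50: reporter responds to endogenous RAR alpha beta and gamma in HepG2 not RARA alone.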 The following applies: HepG2 Attagene cis-factorial RARE DR5 reporter, mRNA; actives raise or lower the signal. A digest of the protocol:
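After 24 h of chemical exposure, transiently transfected HepG2 cells were lysed for total RNA; the DR5-regulated reporter transcript was quantified via RT-PCR and capillary electrophoresis, with activity fitted bidirectionally against DMSO.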

Assay [8] deals with Transcription factor E2F1 (Homo sapiens) (UniProt Q01094). Put plainly: ATG_E2F_CIS: Attagene CIS-FACTORIAL HepG2 Assay for human E2F Transcription Factor 1 (AID 2282935). The settings on record: HepG2 Attagene cis-reporter, E2F reporter RNA transcripts; actives raise or lower the signal. The method, boiled down: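 Endogenous E2F1 activity read through cis-promoter reporter units transfected into HepG2. After 24 h compound treatment, reporter mRNA measured by RT-PCR, HpaI digestion and capillary electrophoresis. Bidirectional fit versus DMSO.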
Transcription factor E2F1 (Homo sapiens), sequence (Q01094 whole entry, looked up): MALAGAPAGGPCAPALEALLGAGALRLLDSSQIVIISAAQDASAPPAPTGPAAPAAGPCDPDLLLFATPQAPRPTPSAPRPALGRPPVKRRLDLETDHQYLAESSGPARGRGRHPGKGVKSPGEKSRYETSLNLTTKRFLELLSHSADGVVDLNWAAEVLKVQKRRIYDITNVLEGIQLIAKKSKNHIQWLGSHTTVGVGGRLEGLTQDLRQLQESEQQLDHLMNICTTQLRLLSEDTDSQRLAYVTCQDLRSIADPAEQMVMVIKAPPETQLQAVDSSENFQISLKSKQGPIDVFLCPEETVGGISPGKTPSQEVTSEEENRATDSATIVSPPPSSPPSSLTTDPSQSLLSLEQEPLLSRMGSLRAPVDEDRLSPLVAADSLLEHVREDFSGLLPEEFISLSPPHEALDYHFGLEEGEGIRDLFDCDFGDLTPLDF

Assay [9] is described as follows: ATG_E_Box_CIS: Attagene CIS-FACTORIAL HepG2 Assay for human Enhancer Box (E-box) (AID 2282936). The settings on record: HepG2 E-box cis-reporter transcription, actives raise or lower the signal. The method, boiled down: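 HepG2 cells transiently transfected with multiplexed cis-element reporter units, dosed 24 h; reporter mRNA quantified by RT-PCR, 6-FAM labelling, HpaI digestion and capillary electrophoresis. E-box (USF1) signal fitted bidirectionally vs DMSO.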

Each structure is given as a SMILES string. The source made the active and inactive calls. Rule for the calls: active = hit-call score of the fitted dose curve at least 0.9, where 1 is the maximum; inactive = score below 0.9.

Retinoic acid receptor alpha (Homo sapiens), sequence (P10276 whole entry, looked up): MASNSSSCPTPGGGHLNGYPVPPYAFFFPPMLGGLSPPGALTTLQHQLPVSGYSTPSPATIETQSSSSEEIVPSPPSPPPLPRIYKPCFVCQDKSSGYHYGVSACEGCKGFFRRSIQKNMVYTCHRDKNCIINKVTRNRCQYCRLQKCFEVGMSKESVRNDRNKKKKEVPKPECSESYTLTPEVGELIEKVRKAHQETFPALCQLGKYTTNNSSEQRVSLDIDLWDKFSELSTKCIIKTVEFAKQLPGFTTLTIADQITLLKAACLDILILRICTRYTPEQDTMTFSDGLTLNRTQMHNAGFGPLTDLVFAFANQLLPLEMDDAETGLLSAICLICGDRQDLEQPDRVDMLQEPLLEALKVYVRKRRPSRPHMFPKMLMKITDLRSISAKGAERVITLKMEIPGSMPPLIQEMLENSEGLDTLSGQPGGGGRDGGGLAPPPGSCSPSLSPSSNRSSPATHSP

For `C=CC(F)(F)C(F)(F)C(F)(F)C(F)(F)F`, the compound was called inactive in assay [1], in assay [2], in [3], in assay [4], in assay [5] and in [6]. Moreover, the compound was classed as inactive in [7], in assay [8] and in assay [9].

Regarding `NCCN`, the compound was classed as inactive in assay [1], in assay [2], in assay [3], in assay [4], in [5] and in assay [6]. Moreover, the compound was classed as inactive in [7], in [8] and in [9].

Take `NC(C(F)(F)F)C(F)(F)F`: the outcome in [1], in assay [2], in assay [3], in assay [4], in assay [5] and in assay [6] was inactive. Also, the call in [7] and in assay [8] was inactive.

Regarding `Cc1ccc(N=Nc2c(O)ccc3ccccc23)c(C)c1`, the outcome in [1], in assay [2], in assay [5], in [6] and in assay [7] was inactive. The results for the AC50 in assay [3] and in [4] were 0.36 µM (active) and 5.87 µM (active), respectively.

For the compound `CC(C)[C@@H]1CC[C@@H](C)C[C@H]1O`, the result in [1], in assay [2], in assay [3], in [4], in [5] and in assay [6] was inactive. The call in [7] and in assay [9] was inactive.

In the case of `CCc1cccc(CC)c1NC(=O)C(=O)O`, the outcome in assay [1], in assay [2], in assay [3], in assay [4], in assay [5] and in [6] was inactive. Further, the result in assay [7] and in [9] was inactive.

As for `COc1cc(OC)nc(NC(=O)NS(=O)(=O)Nc2ccccc2C(=O)N(C)C)n1`, the compound was classed as inactive in assay [1], in assay [2], in assay [3], in assay [4], in assay [5] and in [7]. Besides, in assay [8], the compound was called inactive.

For `CCCCCCCCCCCC[N+](C)(C)CCCCCCCCCCCC`, the results for the AC50 in assay [1] and in assay [5] were 182 µM (active) and 168 µM (active), respectively. The result in assay [2], in assay [4], in assay [6], in assay [7] and in assay [9] was inactive.

For `OCC1CCC(CO)CC1` (centres undefined), the call in [1], in assay [2], in assay [3], in assay [4], in assay [5] and in assay [6] was inactive. Besides, the compound was called inactive in assay [8] and in [9].

Turning to `O=C(F)C(F)(F)C(F)(F)C(F)(F)C(=O)F`, the outcome in [1], in [2], in [3], in assay [4], in assay [5] and in assay [7] was inactive. The result in [9] was inactive.

For the compound `CCCCCCCCCCCCCCCCCC[N+](C)(C)Cc1ccccc1`, the call in assay [1], in [4] and in assay [7] was inactive. Further, the AC50 (in general, the midpoint of the concentration-response curve, whichever way the signal moves) in assay [2] is 12.8 µM (active); in assay [3] it was 12.3 µM (active); in assay [5], 88.1 µM (active); in [6], 4.38 µM (active); in assay [8], 12.8 µM (active); in [9], 18.4 µM (active).

Turning to `CC(=O)Nc1ccc(S(N)(=O)=O)cc1`, the outcome in assay [1], in assay [2], in assay [3], in assay [4], in assay [5] and in assay [6] was inactive. Further, the outcome in [8] and in [9] was inactive.

For `C[C@]12CC[C@@H]3c4ccc(O)cc4CC[C@H]3[C@@H]1CC[C@@H]2OC(=O)CCC1CCCC1`, the half-maximal activity concentration (AC50) was 25.3 µM (active) in assay [1]; 14.8 µM (active) in [2]; 126 µM (active) in assay [3]; 58.2 µM (active) in assay [6]; 73.3 µM (active) in assay [9]. Moreover, the result in [4], in [5], in assay [7] and in assay [8] was inactive.

For the compound `O=C(O)C(=O)O`, the compound was called inactive in assay [1], in assay [2], in [4], in assay [5], in assay [6] and in assay [7]. In addition, the outcome in assay [8] and in [9] was inactive.

Take `Cc1cc(=O)oc2cc(O)ccc12`: the result in [1], in assay [2], in assay [3], in [4], in assay [5] and in assay [9] was inactive.

In the case of `OCCN1CN(CCO)CN(CCO)C1`, the compound was classed as inactive in [1], in [3], in assay [4], in [6], in assay [8] and in [9]. In addition, the concentration at half-maximal activity (AC50) in assay [2] was 63.4 µM (active); in assay [5], 143 µM (active); in [7] it was 144 µM (active).

With `C=CC(=O)OCCC(F)(F)C(F)(F)C(F)(F)C(F)(F)C(F)(F)C(F)(F)F`, the compound was classed as inactive in assay [1], in assay [2], in assay [4], in assay [5], in assay [7] and in [8]. In addition, the outcome in [9] was inactive.

(Values after PubChem BioAssay (EPA / NIEHS).)
